Activity calls are given as the source filed them. Calls come from the whole dose curve; as a rule, active = well fitted curve in the direction sought with a large enough effect; inactive = no such curve, though single readings can be large or run the other way. Residues, ends and D or L forms follow the SMILES beside them. *: point of attachment. Cbz = O=C(OCc1ccccc1)*
Biological target: Alpha-galactosidase A (Homo sapiens) (UniProt P06280)
Test: Counterscreen for Glucocerebrosidase Inhibitors: qHTS Assay for Human alpha-Galactosidase at pH 4.5 (AID 992); note: 0% is about no effect
Details: purified enzyme, fluorogenic substrate; series mostly up to 76.9 µM; activity change, negative = inhibition: at the top concentration
Summary of the method: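 Quantitative HTS: compounds tested from 0.7 nM up to 77 uM against 2 nM enzyme with 80 uM 4-MU alpha-D-galactopyranoside. The 20 min room-temperature reaction is stopped with 1M NaOH/1M glycine, pH 10.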

Sequence of Alpha-galactosidase A (Homo sapiens) (P06280 whole entry, looked up): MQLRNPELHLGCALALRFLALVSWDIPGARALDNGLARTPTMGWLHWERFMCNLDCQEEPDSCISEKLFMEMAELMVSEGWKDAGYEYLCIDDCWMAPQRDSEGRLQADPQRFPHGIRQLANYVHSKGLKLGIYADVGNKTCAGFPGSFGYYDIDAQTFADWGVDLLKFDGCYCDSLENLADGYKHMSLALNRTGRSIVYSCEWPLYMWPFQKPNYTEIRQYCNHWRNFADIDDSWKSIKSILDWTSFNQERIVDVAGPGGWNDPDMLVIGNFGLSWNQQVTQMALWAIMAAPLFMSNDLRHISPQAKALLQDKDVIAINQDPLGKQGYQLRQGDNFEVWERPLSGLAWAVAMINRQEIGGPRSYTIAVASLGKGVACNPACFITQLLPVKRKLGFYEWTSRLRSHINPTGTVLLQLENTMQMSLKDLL

SMILES | activity change, negative = inhibition
O=C(O)C1=CC(=C(c2ccc(O)c(C(=O)O)c2)c2ccc(O)c(C(=O)O)c2)C=CC1=O | -12.2% (inactive)
C=CCn1c(=O)c2c(nc(-c3ccc(S(=O)(=O)O)cc3)n2C)n(C)c1=O | 2.86% (inactive)
O=C(N[C@@H](Cc1ccccc1)C(=O)CCl)OCc1ccccc1 | 0.467% (inactive)
[Li+] | -1.31% (inactive)
N=C(N)c1ccc(N)cc1 | -2.38% (inactive)
N#CC(C#N)=C(N)/C(C#N)=C/c1ccc(O)cc1 | -4.28% (inactive)
CCCOC(=O)c1c(-c2ccccc2)nc(CC)c(C(=O)SCC)c1CCC | -4.02% (inactive)
CC(C)[C@H](NC(=O)OCc1ccccc1)C(=O)N[C@H](C=O)Cc1ccccc1 (Cbz-Val-Phe-aldehyde) | -0.835% (inactive)
O=C(O)c1ccccc1Nc1cccc(OCc2ccc3ccccc3n2)c1 | -0.0455% (inactive)
c1ccc2c(c1)CC(N1CCN(c3cccc4c3OCCO4)CC1)C2 | -4.06% (inactive)
O=C(O)Cc1c[nH]c2ccc(O)cc12 | 0.722% (inactive)
CCCC(=O)NCCc1c2n(c3ccc(OC)cc13)CCCc1ccccc1-2 | -4.28% (inactive)
CC(C)(C)c1cc(/C=C(\C#N)C(N)=S)cc(C(C)(C)C)c1O | 0.368% (inactive)
O=c1cc(-c2ccccc2)[nH]c2nc(Cl)ccc12 | 0.562% (inactive)
O=C(O)c1cc2cc(F)ccc2[nH]1 | -0.517% (inactive)
